Assay results published in the supplement of paper PMC10849652.
About 8,800 targets were measured; listed, in parts, are those with a hit and a random draw of the rest. About 0.5% of all pairs of compound and target were hits.

Columns and labels:
Test in all cases: log2 fold change, soluble protein after heating vs DMSO (PISA); higher = thermal stabilisation; K562 lysate, 10 uM; active = over 0.2 and 3.5 SD of the protein, either way, in both replicates (recomputed)
erlotinib = compound: C#Cc1cccc(Nc2ncnc3cc(OCCOC)c(OCCOC)cc23)c1 [erlotinib]
Method in brief: (§1)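 Soluble protein was defined as the supernatant remaining after 21,000xg for 90 min, following pooling of heated aliquots and adjustment to 0.5% NP-40 at 4°C. Before that, crude K562 extract at 1 mg/mL protein in PBS pH 7.4 with 1 mM MgCl2 was treated with 10 μM compound for 30 min and heated for 3 min across 48°C-58°C. Quantification used TMTpro 16plex LC-MS/MS with channel sums equalised, and values are log-two fold changes in thermal stability relative to solvent controls from duplicates.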

[1] = compound: C/C(=N\NC(=O)C1=CC(=CC=C1)S(=O)(=O)N2CCOCC2)/C3=C(C=CC(=C3)Cl)O
Method in brief: as §1

[2] = compound: C1=CC(=CC=C1C2=NC3=C(N2)C=C(C=C3)C(=O)N)OC4=CC=C(C=C4)Cl
Method in brief: as §1

[3] = compound: C1=CC2=C(C=CC(=C2)/C=C\3/C(=O)NC(=NCC4=CC=CS4)S3)N=C1
Method in brief: as §1

[4] = compound: C1=CC2=NC=CN=C2C=C1/C=C/3\C(=O)NC(=O)S3
Method in brief: as §1

[5] = compound: C1=CC=C(C=C1)C2=NC(=C(N2)C3=CC=NC=C3)C4=CC(=C(C=C4)Cl)O
Method in brief: as §1

[6] = compound: C1=CC=C2C(=C1)C3=NNC4=CC=CC(=C43)C2=O
Method in brief: as §1

[7] = compound: C1CCN(C1)C(=O)NC2=CC=CC(=C2)NC3=NC=C(C(=N3)NCCC4=CN=CN4)Br
Method in brief: as §1

[8] = compound: C1CN(CCC1(CC2=CC=C(C=C2)Cl)N)C3=NC=NC4=C3C=CN4
Method in brief: as §1

IRAK-1-4 Inhibitor I = compound: C1COCCN1CCN2C3=CC=CC=C3N=C2NC(=O)C4=CC(=CC=C4)[N+](=O)[O-] [IRAK-1-4 Inhibitor I]
Method in brief: as §1

ibrutinib = compound: C=CC(=O)N1CCC[C@@H](n2nc(-c3ccc(Oc4ccccc4)cc3)c3c(N)ncnc32)C1 [ibrutinib]
Method in brief: as §1

[9] = compound: CC(=O)c1cnc2ccc(-c3cc(Cl)c(O)c(Cl)c3)nc2c1N[C@H]1CC[C@H](CN(C)C)CC1
Method in brief: as §1

ralimetinib = compound: CC(C)(C)Cn1c(N)nc2ccc(-c3[nH]c(C(C)(C)C)nc3-c3ccc(F)cc3)nc21 [ralimetinib]
Method in brief: as §1

[10] = compound: CC(C)(O)CC(=O)NCCn1ccc2ncnc(Nc3ccc(Oc4cccc(C(F)(F)F)c4)c(Cl)c3)c21
Method in brief: as §1

[11] = compound: CC(C)C1=C2N=C(C=C(N2N=C1)NCC3=CC=CC=C3)NCCCCCCN
Method in brief: as §1

[12] = compound: CC1=C(C2=C(C=C1)C(=O)C3=CC=CC=C3N2CCCN)C
Method in brief: as §1

[13] = compound: CC1=C(C=C(C=C1)NC(=O)C2=CC(=CC=C2)C(C)(C)C#N)NC3=CC4=C(C=C3)N=CN(C4=O)C
Method in brief: as §1

[14] = compound: CC1=C(C=C(C=C1)NC(=O)C2=CC(=CC=C2)N(C)C)NC(=O)C3=CC=C(C=C3)O
Method in brief: as §1

[15] = compound: CC1=CC=C(C=C1)SC2=C3C=C(SC3=CN=C2)C(=O)N
Method in brief: as §1

[16] = compound: CC1=C(C(CC(=O)N1)C2=CC=C(C=C2)C(F)(F)F)C(=O)NC3=C(C=C4C(=C3)C=NN4)F
Method in brief: as §1

Measured: log2 fold change

UBXN10 (UniProt Q96LJ8)
Chain of UniProt Q96LJ8 (Q96LJ8 whole entry, looked up): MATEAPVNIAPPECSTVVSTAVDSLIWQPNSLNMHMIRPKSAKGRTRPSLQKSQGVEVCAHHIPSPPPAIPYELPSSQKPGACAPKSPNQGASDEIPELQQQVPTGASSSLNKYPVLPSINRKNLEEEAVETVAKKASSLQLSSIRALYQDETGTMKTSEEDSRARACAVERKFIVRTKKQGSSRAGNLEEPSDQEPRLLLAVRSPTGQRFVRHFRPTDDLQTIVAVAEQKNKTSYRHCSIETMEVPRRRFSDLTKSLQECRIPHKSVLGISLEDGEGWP
inactive: erlotinib 0.064 | [1] 0.026 | [2] 0.057 | [3] -0.089 | [4] -0.072 | [5] 0.027 | [6] 0.018 | [7] -0.012 | [8] 0.041 | IRAK-1-4 Inhibitor I 0.03 | ibrutinib 0.016 | [9] 0.044 | ralimetinib 0.002 | [10] -0.012 | [11] 0.014 | [12] 0.012 | [13] -0.001 | [14] 0.069 | [15] -0.015

UBP1 (UniProt Q9NZI7)
Chain of UniProt Q9NZI7 (Q9NZI7 whole entry, looked up): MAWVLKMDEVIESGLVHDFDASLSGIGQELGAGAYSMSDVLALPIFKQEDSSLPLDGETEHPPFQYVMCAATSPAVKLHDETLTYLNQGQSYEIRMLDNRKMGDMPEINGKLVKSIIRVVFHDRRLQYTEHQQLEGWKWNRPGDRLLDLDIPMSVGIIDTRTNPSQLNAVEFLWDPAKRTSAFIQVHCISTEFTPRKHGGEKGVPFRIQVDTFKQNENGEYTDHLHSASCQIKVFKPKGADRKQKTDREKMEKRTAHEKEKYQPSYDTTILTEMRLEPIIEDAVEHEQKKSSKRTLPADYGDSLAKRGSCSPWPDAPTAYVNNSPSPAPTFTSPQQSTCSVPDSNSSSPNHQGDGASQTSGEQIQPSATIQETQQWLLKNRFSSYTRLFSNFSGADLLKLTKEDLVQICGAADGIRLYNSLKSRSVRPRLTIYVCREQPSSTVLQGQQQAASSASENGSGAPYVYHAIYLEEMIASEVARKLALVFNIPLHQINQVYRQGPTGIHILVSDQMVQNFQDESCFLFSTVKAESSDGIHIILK
inactive: erlotinib 0.018 | [1] -0.109 | [2] -0.095 | [3] 0.048 | [4] 0.016 | [5] 0.01 | [6] 0.032 | [7] -0.034 | [8] -0.017 | IRAK-1-4 Inhibitor I 0.029 | ibrutinib -0.006 | [9] 0.056 | ralimetinib 0.024 | [10] -0.004 | [11] 0.048 | [16] -0.028 | [12] 0.047 | [13] 0.03 | [14] -0.037 | [15] 0.004

TUBAL3 (UniProt A6NHL2)
Chain of UniProt A6NHL2 (A6NHL2 whole entry, looked up): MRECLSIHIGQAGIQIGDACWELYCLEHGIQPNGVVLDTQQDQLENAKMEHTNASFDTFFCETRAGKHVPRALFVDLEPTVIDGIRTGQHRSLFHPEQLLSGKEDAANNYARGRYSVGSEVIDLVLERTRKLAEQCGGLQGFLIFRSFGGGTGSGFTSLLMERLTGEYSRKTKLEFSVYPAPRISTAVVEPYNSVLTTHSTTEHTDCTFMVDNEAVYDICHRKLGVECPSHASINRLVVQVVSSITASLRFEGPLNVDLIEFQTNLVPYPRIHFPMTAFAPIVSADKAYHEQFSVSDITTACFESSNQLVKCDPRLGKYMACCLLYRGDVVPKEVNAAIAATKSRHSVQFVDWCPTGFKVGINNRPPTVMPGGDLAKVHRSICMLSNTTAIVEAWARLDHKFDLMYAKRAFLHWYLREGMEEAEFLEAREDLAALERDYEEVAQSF
inactive: erlotinib -0.018 | [1] -0.01 | [2] -0.076 | [3] -0.114 | [4] -0.004 | [5] -0.011 | [6] -0.134 | [7] -0.025 | [8] 0.037 | IRAK-1-4 Inhibitor I 0.078 | ibrutinib 0.002 | [9] -0.071 | ralimetinib 0.056 | [10] -0.145 | [11] 0.116 | [16] -0.009 | [12] -0.008 | [14] -0.119 | [15] 0.025

UBIAD1 (UniProt Q9Y5Z9)
Chain of UniProt Q9Y5Z9 (Q9Y5Z9 whole entry, looked up): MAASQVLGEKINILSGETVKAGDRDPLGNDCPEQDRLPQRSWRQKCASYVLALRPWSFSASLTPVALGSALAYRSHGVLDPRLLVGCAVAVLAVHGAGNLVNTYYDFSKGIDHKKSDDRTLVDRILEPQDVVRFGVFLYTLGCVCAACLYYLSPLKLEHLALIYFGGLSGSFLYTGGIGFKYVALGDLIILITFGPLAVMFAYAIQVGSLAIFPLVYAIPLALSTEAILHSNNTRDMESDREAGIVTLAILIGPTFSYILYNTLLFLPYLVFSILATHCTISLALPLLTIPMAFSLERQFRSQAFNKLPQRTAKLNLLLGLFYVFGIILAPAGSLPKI
active: [6] 0.46
inactive: erlotinib 0.013 | [1] 0.16 | [2] -0.128 | [3] 0.092 | [5] 0.249 | [7] 0.023 | [8] 0.057 | IRAK-1-4 Inhibitor I -0.042 | [9] -0.012 | ralimetinib 0.01 | [10] 0.007 | [11] 0.067 | [16] -0.159 | [12] -0.049 | [13] 0.088 | [14] 0.012 | [15] 0.009

TRADD (UniProt Q15628)
active: [1] 0.258
inactive: erlotinib 0.053 | [2] 0.03 | [3] -0.224 | [4] 0.009 | [5] -0.013 | [6] 0.251 | [7] 0.029 | [8] 0.076 | IRAK-1-4 Inhibitor I 0.033 | ibrutinib 0.013 | [9] 0.017 | ralimetinib -0.005 | [10] -0.012 | [11] -0.018 | [16] -0.015 | [12] -0.001 | [13] 0.017 | [14] 0.021 | [15] 0.019

TMEM97 (UniProt Q5BJF2)
Chain of UniProt Q5BJF2 (Q5BJF2 whole entry, looked up): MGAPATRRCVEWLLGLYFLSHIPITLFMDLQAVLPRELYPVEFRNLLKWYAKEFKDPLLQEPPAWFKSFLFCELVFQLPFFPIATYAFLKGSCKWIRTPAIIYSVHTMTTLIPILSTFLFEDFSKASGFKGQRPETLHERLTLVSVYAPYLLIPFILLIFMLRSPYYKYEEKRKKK
inactive: erlotinib 0.01 | [1] 0.043 | [2] 0.036 | [3] 0.007 | [4] 0.019 | [5] 0 | [6] 0.002 | [7] -0.033 | [8] 0.018 | IRAK-1-4 Inhibitor I 0.091 | ibrutinib 0.01 | [9] 0.012 | ralimetinib 0.004 | [10] -0.056 | [11] -0.034 | [16] -0.025 | [12] -0.032 | [13] 0.003 | [14] 0.042 | [15] -0.017

TTC37 (UniProt Q6PGP7)
inactive: erlotinib 0.05 | [1] -0.148 | [2] 0.07 | [3] -0.014 | [4] -0.069 | [5] -0.187 | [6] -0.068 | IRAK-1-4 Inhibitor I 0.051 | ibrutinib 0.012 | [9] 0.047 | ralimetinib -0.024 | [10] 0.012 | [11] -0.012 | [16] -0.019 | [12] -0.188 | [13] 0.154 | [14] -0.043 | [15] -0.15

TTL (UniProt Q8NG68)
Chain of UniProt Q8NG68 (Q8NG68 whole entry, looked up): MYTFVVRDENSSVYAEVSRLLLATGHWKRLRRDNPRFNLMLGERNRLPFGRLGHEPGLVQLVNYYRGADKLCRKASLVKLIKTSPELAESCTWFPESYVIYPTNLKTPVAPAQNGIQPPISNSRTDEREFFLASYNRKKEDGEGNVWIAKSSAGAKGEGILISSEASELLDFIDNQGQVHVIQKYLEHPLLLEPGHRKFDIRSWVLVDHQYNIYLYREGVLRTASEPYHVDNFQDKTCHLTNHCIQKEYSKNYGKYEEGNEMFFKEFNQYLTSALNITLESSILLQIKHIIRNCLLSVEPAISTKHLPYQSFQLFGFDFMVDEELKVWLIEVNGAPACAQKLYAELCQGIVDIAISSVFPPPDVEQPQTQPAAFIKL
inactive: erlotinib 0.056 | [1] 0.01 | [2] 0 | [3] 0.019 | [4] -0.001 | [5] -0.027 | [6] 0.097 | [7] 0.006 | [8] -0.074 | IRAK-1-4 Inhibitor I 0.019 | ibrutinib 0.014 | [9] 0.101 | ralimetinib -0.029 | [10] 0.037 | [11] 0.018 | [16] 0.016 | [12] -0.065 | [13] 0.063 | [14] 0.063 | [15] -0.074

TFAP4 (UniProt Q01664)
inactive: erlotinib -0.063 | [1] -0.042 | [2] 0.017 | [3] -0.025 | [4] 0.018 | [5] -0.09 | [6] 0.055 | [7] 0.135 | [8] -0.016 | IRAK-1-4 Inhibitor I -0.061 | ibrutinib 0.057 | [9] 0.141 | ralimetinib 0.004 | [10] -0.26 | [11] -0.109 | [16] 0.046 | [13] 0.058 | [14] 0.038 | [15] 0.07

TPM1 isoform 4 (UniProt P09493)
Chain of UniProt P09493 (P09493 whole entry, looked up): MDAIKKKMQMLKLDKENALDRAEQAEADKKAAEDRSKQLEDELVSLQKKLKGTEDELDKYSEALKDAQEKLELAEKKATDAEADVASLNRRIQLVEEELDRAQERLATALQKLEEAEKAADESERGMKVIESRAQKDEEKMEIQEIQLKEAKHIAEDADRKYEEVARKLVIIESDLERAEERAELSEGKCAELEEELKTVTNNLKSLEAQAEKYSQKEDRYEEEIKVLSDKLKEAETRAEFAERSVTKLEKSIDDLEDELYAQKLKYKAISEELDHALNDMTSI
inactive: erlotinib -0.126 | [1] -0.004 | [2] 0.005 | [3] 0.018 | [4] 0.114 | [5] -0.026 | [6] -0.015 | [7] 0.014 | [8] -0.052 | IRAK-1-4 Inhibitor I -0.009 | ibrutinib -0.019 | [9] 0.009 | ralimetinib 0.001 | [10] -0.011 | [11] -0.024 | [16] -0.011 | [12] 0.062 | [13] 0.011 | [14] -0.022 | [15] 0.001

TNKS (UniProt O95271)
Chain of UniProt O95271 (O95271 whole entry, looked up): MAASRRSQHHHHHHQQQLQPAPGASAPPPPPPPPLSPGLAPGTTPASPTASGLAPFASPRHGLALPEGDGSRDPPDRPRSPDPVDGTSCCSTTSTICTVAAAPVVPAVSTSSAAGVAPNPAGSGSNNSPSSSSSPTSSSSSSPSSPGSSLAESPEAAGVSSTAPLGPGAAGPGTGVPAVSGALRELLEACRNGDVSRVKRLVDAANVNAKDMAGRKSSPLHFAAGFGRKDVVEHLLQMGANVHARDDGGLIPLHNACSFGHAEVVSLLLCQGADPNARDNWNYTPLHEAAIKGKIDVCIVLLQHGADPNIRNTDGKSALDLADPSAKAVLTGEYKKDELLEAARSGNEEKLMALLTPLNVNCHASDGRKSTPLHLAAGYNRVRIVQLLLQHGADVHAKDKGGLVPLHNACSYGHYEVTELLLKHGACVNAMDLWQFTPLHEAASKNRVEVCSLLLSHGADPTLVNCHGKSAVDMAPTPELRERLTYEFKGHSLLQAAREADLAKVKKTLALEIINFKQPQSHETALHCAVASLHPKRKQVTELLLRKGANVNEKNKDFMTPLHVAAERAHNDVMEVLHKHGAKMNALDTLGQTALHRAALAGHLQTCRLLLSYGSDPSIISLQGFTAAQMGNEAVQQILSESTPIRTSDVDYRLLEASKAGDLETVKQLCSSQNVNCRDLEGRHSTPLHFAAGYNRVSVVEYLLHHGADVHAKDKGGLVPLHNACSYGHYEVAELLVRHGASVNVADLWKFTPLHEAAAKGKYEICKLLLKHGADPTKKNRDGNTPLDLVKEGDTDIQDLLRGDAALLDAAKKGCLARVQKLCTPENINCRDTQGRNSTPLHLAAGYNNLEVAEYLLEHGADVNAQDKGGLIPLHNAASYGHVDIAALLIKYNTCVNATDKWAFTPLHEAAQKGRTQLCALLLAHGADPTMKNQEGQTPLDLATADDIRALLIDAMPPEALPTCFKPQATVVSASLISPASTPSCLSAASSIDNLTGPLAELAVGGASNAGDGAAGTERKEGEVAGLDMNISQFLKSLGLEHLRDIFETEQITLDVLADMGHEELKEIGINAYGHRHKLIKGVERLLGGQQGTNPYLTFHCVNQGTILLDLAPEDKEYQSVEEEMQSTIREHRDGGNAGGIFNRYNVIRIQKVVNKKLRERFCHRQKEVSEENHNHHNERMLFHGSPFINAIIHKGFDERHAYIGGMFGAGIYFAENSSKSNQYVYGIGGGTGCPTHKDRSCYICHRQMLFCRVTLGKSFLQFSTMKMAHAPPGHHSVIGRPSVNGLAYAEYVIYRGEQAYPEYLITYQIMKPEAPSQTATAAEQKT
inactive: erlotinib 0.064 | [1] -0.024 | [2] -0.036 | [3] -0.005 | [5] 0.052 | [6] -0.01 | [7] -0.061 | [8] -0.02 | IRAK-1-4 Inhibitor I -0.073 | [9] 0.038 | ralimetinib -0.04 | [10] 0.022 | [11] -0.045 | [16] -0.001 | [12] -0.076 | [13] 0.004 | [14] 0.006 | [15] 0.124

TUBA1B (UniProt P68363)
Chain of UniProt P68363 (P68363 whole entry, looked up): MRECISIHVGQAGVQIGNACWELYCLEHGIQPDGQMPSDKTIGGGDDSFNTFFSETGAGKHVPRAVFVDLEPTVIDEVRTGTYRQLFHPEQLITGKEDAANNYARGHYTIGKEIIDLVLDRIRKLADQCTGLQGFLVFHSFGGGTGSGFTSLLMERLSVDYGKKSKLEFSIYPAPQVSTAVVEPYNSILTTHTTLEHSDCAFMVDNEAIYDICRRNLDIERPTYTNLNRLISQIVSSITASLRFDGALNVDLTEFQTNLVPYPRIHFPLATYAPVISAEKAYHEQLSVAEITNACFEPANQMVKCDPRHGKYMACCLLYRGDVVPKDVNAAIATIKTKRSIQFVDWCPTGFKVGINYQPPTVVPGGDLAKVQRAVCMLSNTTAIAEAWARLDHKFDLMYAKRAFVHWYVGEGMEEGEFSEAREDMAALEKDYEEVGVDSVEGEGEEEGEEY
inactive: erlotinib 0.031 | [1] -0.022 | [2] 0.009 | [3] -0.018 | [4] 0.006 | [5] -0.013 | [6] -0.018 | [7] 0.009 | [8] 0.02 | IRAK-1-4 Inhibitor I 0.022 | ibrutinib -0.012 | [9] 0.008 | ralimetinib 0.025 | [10] 0.003 | [11] 0.021 | [16] -0.011 | [12] -0.003 | [13] 0.018 | [14] 0.022 | [15] 0.005

TJP1 (UniProt G3V1L9)
inactive: erlotinib 0.169 | [1] 0.199 | [2] 0.087 | [3] -0.119 | [4] -0.068 | [5] 0.014 | [6] 0.063 | IRAK-1-4 Inhibitor I 0.047 | ibrutinib 0.024 | ralimetinib 0.075 | [10] -0.014 | [11] -0.025 | [16] -0.041 | [12] 0.022 | [13] -0.017 | [14] -0.041

UBTF (UniProt P17480)
Chain of UniProt P17480 (P17480 whole entry, looked up): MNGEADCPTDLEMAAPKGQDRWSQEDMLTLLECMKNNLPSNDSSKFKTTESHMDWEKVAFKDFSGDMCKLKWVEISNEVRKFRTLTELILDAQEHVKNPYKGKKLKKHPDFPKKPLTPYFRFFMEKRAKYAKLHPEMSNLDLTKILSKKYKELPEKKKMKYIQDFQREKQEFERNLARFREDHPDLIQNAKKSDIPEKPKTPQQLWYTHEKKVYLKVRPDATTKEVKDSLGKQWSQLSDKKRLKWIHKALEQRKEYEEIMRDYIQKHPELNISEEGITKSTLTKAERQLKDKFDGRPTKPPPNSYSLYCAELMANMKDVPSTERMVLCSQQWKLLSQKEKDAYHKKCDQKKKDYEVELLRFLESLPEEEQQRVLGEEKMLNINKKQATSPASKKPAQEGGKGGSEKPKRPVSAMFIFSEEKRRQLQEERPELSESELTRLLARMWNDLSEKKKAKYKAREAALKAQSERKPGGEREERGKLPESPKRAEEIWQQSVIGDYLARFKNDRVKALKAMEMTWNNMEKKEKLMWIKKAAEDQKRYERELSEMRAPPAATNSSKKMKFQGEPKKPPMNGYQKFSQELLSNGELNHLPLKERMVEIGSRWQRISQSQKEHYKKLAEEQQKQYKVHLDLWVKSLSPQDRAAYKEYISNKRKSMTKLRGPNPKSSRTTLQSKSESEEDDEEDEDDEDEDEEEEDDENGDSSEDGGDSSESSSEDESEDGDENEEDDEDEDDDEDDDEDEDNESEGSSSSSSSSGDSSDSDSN
inactive: erlotinib 0.02 | [1] 0.015 | [2] 0.018 | [3] 0.03 | [4] -0.009 | [5] 0.002 | [6] 0.027 | [7] 0.009 | [8] -0.022 | IRAK-1-4 Inhibitor I -0.024 | ibrutinib 0.026 | [9] 0.025 | ralimetinib 0.017 | [10] -0.002 | [11] 0.016 | [16] 0.046 | [12] -0.075 | [13] -0.022 | [14] 0.044 | [15] -0.002

UBR4 (UniProt Q5T4S7)
inactive: erlotinib 0 | [1] 0.039 | [2] -0.016 | [3] 0.017 | [4] -0.006 | [5] 0.008 | [6] -0.01 | [7] -0.021 | [8] 0.002 | IRAK-1-4 Inhibitor I -0.009 | ibrutinib -0.019 | [9] -0.008 | ralimetinib 0.02 | [10] -0.011 | [11] -0.02 | [16] 0.003 | [12] 0.011 | [13] 0.009 | [14] 0.014 | [15] 0.01

TK1 (UniProt K7ERV3)
inactive: erlotinib 0.01 | [1] -0.061 | [2] 0.078 | [3] -0.047 | [4] -0.114 | [5] 0.048 | [6] 0.036 | [7] 0.017 | [8] 0.222 | IRAK-1-4 Inhibitor I 0.04 | ibrutinib 0.175 | ralimetinib -0.018 | [10] -0.061 | [11] -0.114 | [16] -0.013 | [12] -0.023 | [13] 0.032 | [14] -0.028

UBXN2B (UniProt Q14CS0)
inactive: erlotinib -0.008 | [1] -0.079 | [2] 0.073 | [3] -0.045 | [4] -0.01 | [5] -0.062 | [6] 0.149 | [7] -0.04 | [8] -0.046 | IRAK-1-4 Inhibitor I -0.028 | ibrutinib 0.108 | [9] 0.19 | ralimetinib 0.087 | [10] -0.075 | [11] 0.002 | [16] -0.189 | [12] -0.192 | [14] 0.022 | [15] -0.011
